Only some compounds are listed: those with a hit (about 6.6% of all), similar ones and a draw of the others.
Autofluor counter: counter-screen for toxin protease inhibitors: compound fluorescence. compound autofluorescence counterscreen, microsphere flow cytometry; active compounds read high. fluorescence intensity (no concentration beside the values). actives 3.1% (n = 360,000); in the data active means fluorescence intensity above about 16000; inconclusive means no clear call, values can overlap the other calls
Mtb FBA inh: Mtb fructose-bisphosphate aldolase inhibition; purified M. tuberculosis FBA, fluorescence read-out; inhibition, % at 1 µM; actives 2.3% (n = 360,000)
GDH-TPI counter-1: GDH-TPI coupled enzyme inhibition counter-screen. actives 1.2% (n = 360,000). GDH-TPI coupled enzyme counterscreen, NADH absorbance. inhibition, % at 4.8 µM. AID 588335; in the data active means inhibition above about 30%
BoNT A protease: inhibitors of Botulinum neurotoxin A light chain protease | multiplex microsphere protease substrate cleavage, flow cytometry | inhibition, % at 10 µM | actives 0.17% (n = 360,000); in the data active means inhibition above about 30%; inconclusive means no clear call, values can overlap the other calls
BoNT-F LC inh: BoNT F light chain protease inhibition; inhibition, % at 10 µM; actives 0.22% (n = 360,000); Multiplex microsphere protease cleavage assay, flow cytometry; AID 588497; in the data active means inhibition above about 35%, passing the limit was not always enough; inconclusive means no clear call, values can overlap the other calls
Anthrax LF inh2: inhibitors of Bacillus anthracis lethal factor protease. P15917. multiplex microsphere protease cleavage assay, LF. inhibition, % at 10 µM. actives 0.12% (n = 360,000). AID 588501; in the data active means inhibition above about 30%; inconclusive means no clear call, values can overlap the other calls
Target sequence (P15917 whole entry, looked up): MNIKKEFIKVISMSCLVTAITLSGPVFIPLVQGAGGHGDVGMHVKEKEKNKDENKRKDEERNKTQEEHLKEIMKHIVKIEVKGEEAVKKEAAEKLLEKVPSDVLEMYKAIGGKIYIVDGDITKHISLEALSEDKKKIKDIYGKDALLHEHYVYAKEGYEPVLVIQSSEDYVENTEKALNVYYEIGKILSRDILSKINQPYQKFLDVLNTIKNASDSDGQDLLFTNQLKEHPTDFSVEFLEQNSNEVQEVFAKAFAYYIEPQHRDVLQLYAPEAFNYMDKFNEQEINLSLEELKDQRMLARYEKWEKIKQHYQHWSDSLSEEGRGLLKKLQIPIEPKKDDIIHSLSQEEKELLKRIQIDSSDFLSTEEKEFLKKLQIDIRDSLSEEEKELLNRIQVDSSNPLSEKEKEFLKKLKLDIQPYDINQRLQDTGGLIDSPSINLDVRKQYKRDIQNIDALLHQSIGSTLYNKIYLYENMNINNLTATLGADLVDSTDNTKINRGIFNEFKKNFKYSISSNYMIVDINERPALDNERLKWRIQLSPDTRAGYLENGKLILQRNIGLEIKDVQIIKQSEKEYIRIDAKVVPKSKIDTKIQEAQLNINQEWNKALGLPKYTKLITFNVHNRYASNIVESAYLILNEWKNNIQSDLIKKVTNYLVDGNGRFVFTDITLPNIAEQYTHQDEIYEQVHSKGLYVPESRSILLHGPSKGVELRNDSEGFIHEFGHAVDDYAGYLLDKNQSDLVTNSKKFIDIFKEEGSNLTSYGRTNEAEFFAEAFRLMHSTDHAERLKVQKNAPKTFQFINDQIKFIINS
Mtb FBA confirm: confirmation of M. tuberculosis fructose-bisphosphate aldolase inhibitors; shares compounds with Mtb FBA inh; purified M. tuberculosis FBA, fluorescence read-out; inhibition, % at 1 µM; actives 78% (n = 5,600); AID 651616
GDH-TPI counter-2: counter-screen for M. tuberculosis FBA inhibitors: GDH-TPI coupled enzyme inhibition; shares compounds with Mtb FBA inh; GDH-TPI coupled enzyme counterscreen, fluorescence; inhibition, % at 1 µM; actives 81% (n = 5,600); AID 652141; in the data active means inhibition above about 10%
GDH-TPI DR: counter-screen for M. tuberculosis FBA inhibitors: GDH-TPI dose response. shares compounds with Mtb FBA inh. GDH-TPI coupled enzyme assay, fluorescence, artifact counterscreen. IC50, µM. actives 79% (n = 170). AID 652145; call rule not given here
Large screens that a line does not name were inactive (follow-up assays come after a bar, where shown). Unless noted, no stated cut-off is given here; in the data, active means inhibition above about 27%; inactive means the rest.

CN1C(=O)C(=Cc2ccccc2OCc2ccc(Cl)cc2)C(=O)N(C)C1=O	none
COc1cccc(C(NC(C)=O)c2nc(-c3cccc(O)c3)cs2)c1 (centres undefined)	none
CCCc1cc(=O)oc2cc(C)cc(OC(C)C(=O)NCCCN3CCOCC3)c12 (centres undefined)	Mtb FBA inh 80 | Mtb FBA confirm inactive | GDH-TPI counter-2 inactive
CCOC(=O)c1sc(NC(=O)c2cc3ccccc3o2)nc1C	none
O=c1oc2cc(OCCO)ccc2c2c1CCCC2	Mtb FBA inh 60, BoNT-F LC inh inconclusive | Mtb FBA confirm 74 | GDH-TPI counter-2 57
COc1ccc(CNC(=S)Nc2ccc3nc(N4CCN(C)CC4)cc(C)c3c2)cc1	none
O=C(O)CCCc1ccc2ccc3cccc4ccc1c2c34	Mtb FBA inh 56, GDH-TPI counter-1 35 | Mtb FBA confirm active | GDH-TPI counter-2 active
COc1ccc(C(O)c2ncc(-c3cccc4ccccc34)[nH]2)cc1F (centres undefined)	Mtb FBA inh 40.8 | Mtb FBA confirm 35.5 | GDH-TPI counter-2 35.8
CCOC(=O)C1=C(C)C(c2ccccc2OC)NC(=S)N1 (centres undefined)	none
CC1CC(C)CN(S(=O)(=O)c2ccc(C(=O)N(C)Cc3ccccc3)cc2)C1 (centres undefined)	none
O=C(CN(Cc1ccccc1)C(=O)c1csnn1)NCc1ccccc1	none
CCOc1ccc(-c2nnc(NC(=O)COc3ccccc3F)o2)cc1	none
Cc1c(C)c2ccc(OC(C)C(=O)NCc3ccccn3)cc2oc1=O (centres undefined)	Mtb FBA inh 86.6 | Mtb FBA confirm 154.5 | GDH-TPI counter-2 121.2
C=Cc1ccc(Cn2c(C)c(C(=O)NCc3ccc4c(c3)OCCO4)sc2=O)cc1	none
CC(OC(=O)c1ccc(S(C)(=O)=O)c([N+](=O)[O-])c1)C(=O)NC1C2CC3CC(C2)CC1C3 (centres undefined)	none
O=C(CCC(=O)c1ccc(Oc2ccccc2)cc1)Nc1ccc(C(=O)O)cc1	BoNT-F LC inh inconclusive
CCCn1nnnc1NC(=O)c1cc(Cl)ccc1Cl	none
O=C(Oc1ccc(Cl)c(Cl)c1)C1=CC=CN2CCS(=O)(=O)N=C12	none (no result: Autofluor counter, BoNT A protease, BoNT-F LC inh, Anthrax LF inh2)
COCCNc1nc(-c2ccc(Cl)cc2C)c2sccc2n1	Mtb FBA inh 69.1 | Mtb FBA confirm inactive | GDH-TPI counter-2 inactive
COC(=O)CNC(=O)C(Cc1ccccc1)NS(=O)(=O)c1ccc2c(c1)c(=O)n(C)c(=O)n2C (centres undefined)	none
COc1ccc(-n2nc3ccc(NS(C)(=O)=O)cc3n2)cc1Cl	Mtb FBA inh 91.8 | Mtb FBA confirm 36.2 | GDH-TPI counter-2 22.5
CC(=O)Nc1ccc(S(=O)(=O)c2c(N)n(CCN3CCOCC3)c3nc4ccccc4nc23)cc1	Mtb FBA inh 59.9 | Mtb FBA confirm 169.9 | GDH-TPI counter-2 129.5
Cc1cc(C)n2nc(NCc3ccccc3)nc2n1	Autofluor counter 20633, Mtb FBA inh 54.7, BoNT A protease inconclusive | Mtb FBA confirm inactive | GDH-TPI counter-2 inactive
CCOC(=O)N1CCN(C(=O)c2cc(C)c3c(C)nn(-c4ccccc4)c3n2)CC1	Autofluor counter 23022, Mtb FBA inh 65.9 | Mtb FBA confirm inactive | GDH-TPI counter-2 inactive
CCc1cc(=O)oc2cc(C)cc(OC(C)C(=O)NCCN3CCOCC3)c12 (centres undefined)	Mtb FBA inh 44 | Mtb FBA confirm inactive | GDH-TPI counter-2 inactive
CC1(C)Nc2ccccc2C(=O)N1NS(=O)(=O)c1ccccc1	Mtb FBA inh 29 | Mtb FBA confirm inactive | GDH-TPI counter-2 inactive
CCCc1cc(=O)oc2cc(C)cc(OC(C)C(=O)NCCCn3ccnc3)c12 (centres undefined)	Mtb FBA inh 75 | Mtb FBA confirm 175 | GDH-TPI counter-2 164
Nc1ccc2oc3ccccc3c2c1	Mtb FBA inh 27 | Mtb FBA confirm inactive | GDH-TPI counter-2 inactive
CSc1ccccc1C(=O)OCC(=O)N1CCCC1=O	none
CCOC(=O)Nc1ccc(S(=O)(=O)N2CCOCC2)cc1	none
COc1cccc(-c2cnc3cccnn23)c1	Mtb FBA inh 53 | Mtb FBA confirm 97 | GDH-TPI counter-2 69
CC(C)Oc1cccc(-c2cc(C(=O)NN3CCOCC3)c3ccccc3n2)c1	none
Cc1cc(=O)oc2cc(NC(=O)C(C)N3C(=O)C4CCCCC4C3=O)ccc12 (centres undefined)	Mtb FBA inh 85 | Mtb FBA confirm 65 | GDH-TPI counter-2 35
CCCc1cc(=O)oc2cc(C)cc(OC(C)C(=O)NCCN3CCOCC3)c12 (centres undefined)	Mtb FBA inh 61 | Mtb FBA confirm 54 | GDH-TPI counter-2 43
N#Cc1ccc(-c2ccc(OCC(=O)Nc3cccnc3)cc2)cc1	Mtb FBA inh 42.7 | Mtb FBA confirm 115.9 | GDH-TPI counter-2 85.0
COc1ccc2oc(C(=O)NC3CCCCC3)c(C)c2c1	Mtb FBA inh 27.9 | Mtb FBA confirm 41.1 | GDH-TPI counter-2 27.4
COc1ccc(C(=O)N/N=C/c2ccc3cccc(OCc4ccccc4)c3n2)cc1	Mtb FBA inh 63 | Mtb FBA confirm inactive | GDH-TPI counter-2 15
O=C(Nc1ccc(S(=O)(=O)N2CCOCC2)cc1)c1ccccc1F	none
O=C(/C=C/c1cn(-c2ccccc2)nc1-c1cccs1)NCCN1CCOCC1	Mtb FBA inh 45.5 | Mtb FBA confirm 142.7 | GDH-TPI counter-2 86.9
COc1ccc(CC(=O)NCc2ccccc2)cc1S(=O)(=O)N1CCOCC1	none
Cc1nc2c(-c3ccc(Cl)cc3)c(C)[nH]n2c(=O)c1Cc1ccccc1	Mtb FBA inh 39 | Mtb FBA confirm inactive | GDH-TPI counter-2 inactive
O=C(NCC1CCCO1)c1onc(CSc2ccc(F)c(F)c2)c1C(=O)O (centres undefined)	Mtb FBA inh 45 | Mtb FBA confirm 92 | GDH-TPI counter-2 61
CC(=O)Nc1ccc(-c2ccnc3c2CC(C)(C(=O)Nc2ccc4c(c2)OCO4)O3)cc1 (centres undefined)	none
c1ccc2sc(Nc3nc4cc5c(cc4s3)OCO5)nc2c1	Mtb FBA inh 29 | Mtb FBA confirm inactive | GDH-TPI counter-2 inactive
c1ccc(Nc2ccc(-n3ccnc3)nn2)cc1	Mtb FBA inh 69.0 | Mtb FBA confirm 126.9 | GDH-TPI counter-2 139.8
COCCNC(=O)Cn1cc(/C=N/NC(=O)c2ccc(Oc3ccc(O)cc3)cc2)c2ccccc21	none
O=C(c1cc2c(=O)n3ccccc3nc2s1)N1CCN(Cc2ccccc2)CC1	Mtb FBA inh 105 | Mtb FBA confirm inactive | GDH-TPI counter-2 inactive
CCOc1ccc(-c2cn3ccccc3n2)cc1	Mtb FBA inh 44 | Mtb FBA confirm 116 | GDH-TPI counter-2 69

Assay outcomes (PubChem)
